Publication PMC5540273 (PLoS ONE, 2017)

Assays:
Conditions in all cases: concentration: 1 μM, replicates: in singlicate; n = 1
[1] = system: CAMK1B
[2] = system: CAMK1D
[3] = system: CAMK1G
[4] = system: CAMK1
[5] = system: CAMK2A
[6] = system: CAMK2B
[7] = system: CAMK2D
[8] = system: CAMK2G
[9] = system: CAMK4
[10] = system: CAMKK1
[11] = system: CAMKK2
[12] = system: CASK
[13] = system: T1, CDC2L1
T1 construct: gene CDK11B

[14] = system: CDC2L2
[15] = system: T2, CDC2L5
T2 construct: gene CDK13

[16] = system: T3, CDK11
T3 construct: gene CDK19

[17] = system: CDK2
[18] = system: CDK3
[19] = system: CDK4-cyclinD1
[20] = system: CDK4-cyclinD3
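Note: KINOMEscan kinase panel screen.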

SMILES	%Inh [1] [%]	%Inh [2] [%]	%Inh [3] [%]	%Inh [4] [%]	%Inh [5] [%]	%Inh [6] [%]	%Inh [7] [%]	%Inh [8] [%]	%Inh [9] [%]	%Inh [10] [%]	%Inh [11] [%]	%Inh [12] [%]	%Inh [13] [%]	%Inh [14] [%]	%Inh [15] [%]	%Inh [16] [%]	%Inh [17] [%]	%Inh [18] [%]	%Inh [19] [%]	%Inh [20] [%]
CC(C)(C)c1ccc(C(=O)Nc2cn3cc(Cl)ccc3n2)cc1	0	0	0	0	3	0	3	11	6	95.8	14	18	0	0	6	16	0	0	11	0
CN1C(=O)C(Nc2ccc(Cl)c(C(=O)O)c2)=C(c2ccc(Cl)cc2)C1=O [SB-404290]	0	17	100	22	17	0	0	18	0	0	0	3	0	0	1	0	13	6	0	0
CC(=O)Nc1nc2cnc(Nc3cc(NC(=O)c4cccc(CCC#N)c4)ccc3C)nc2s1	0	30	0	25	20	0	0	0	15	0	0	10	6	9	36	2	3	0	0	0
NC(=O)c1nnc2ccccc2c1N	0	13	7	14	0	0	7	0	0	10	0	36	7	25	11	3	6	19	32	0
CC(C)(C)c1ccc(C(=O)Nc2cn3cc(-c4cccnc4)ccc3n2)cc1	24	38	12	4	6	7	24	10	0	21	18	0	11	17	0	9	3	10	29	0
